Results on eleven compounds are retold here after PubChem BioAssay (EPA / NIEHS).

The nature of assay [1]: ATG_TGFb_CIS: Attagene CIS-FACTORIAL HepG2 Assay for human Transforming Growth Factor (TGF) (AID 2282967; active = hit-call score of the fitted dose curve at least 0.9, where 1 is the maximum; inactive = score below 0.9). The settings on record: HepG2 Attagene CIS TGFb reporter, mRNA transcription; actives raise or lower the signal. Summed up: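 Bidirectional fitting relative to DMSO gave the endpoint. Underlying data: reporter mRNA from HepG2 cells carrying transiently transfected cis-regulated reporter constructs, harvested 24 h after dosing and analyzed by RT-PCR and capillary electrophoresis.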

In assay [2] the target is X-box-binding protein 1 (Homo sapiens) (UniProt P17861). Description: ATG_Xbp1_CIS: Attagene CIS-FACTORIAL HepG2 Assay for human X-box Binding Protein 1 (XBP1) (AID 2282972; active = hit-call score of the fitted dose curve at least 0.9, where 1 is the maximum; inactive = score below 0.9). The settings on record: HepG2 XBP1 cis-element reporter, Attagene multiplex; actives raise or lower the signal. Summed up: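 Reporter transcripts were quantified by RT-PCR with fluorescent primer extension and capillary electrophoresis after 24 h chemical exposure. Cells: transiently transfected HepG2 carrying cis-regulated reporter constructs; data fitted bidirectionally relative to DMSO.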
X-box-binding protein 1 (Homo sapiens), sequence (P17861 whole entry, looked up): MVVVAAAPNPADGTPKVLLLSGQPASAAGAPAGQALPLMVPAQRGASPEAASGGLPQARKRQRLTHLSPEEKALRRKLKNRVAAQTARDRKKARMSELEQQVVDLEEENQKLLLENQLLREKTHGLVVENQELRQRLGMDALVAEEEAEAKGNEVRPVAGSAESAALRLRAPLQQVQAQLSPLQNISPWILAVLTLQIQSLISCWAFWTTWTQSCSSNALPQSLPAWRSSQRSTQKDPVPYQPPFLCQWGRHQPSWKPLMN

Assay [3] is described as follows: ATG_GAL4_TRANS: Attagene TRANS-FACTORIAL HepG2 Assay for GAL4 (Internal Marker) (AID 2282976). The settings on record: HepG2 Attagene TRANS GAL4 internal marker reporter. Summed up:
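Background-control readout: GAL4-UAS reporter transcript in transiently transfected HepG2 cells after 24 h compound exposure. Measured by RT-PCR, 6-FAM primer extension, HpaI digest and capillary electrophoresis; gain-of-signal fit versus DMSO.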

Assay [4] concerns the target Oxysterols receptor LXR-beta (Homo sapiens) (UniProt P55055). As to the kind of experiment: ATG_LXRb_TRANS: Attagene TRANS-FACTORIAL HepG2 Assay for human Liver X Receptor beta (LXRb) (AID 2282981). The settings on record: HepG2 Attagene TRANS GAL4-LXRb reporter, mRNA. Summed up:
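Multiplexed reporter assay, HepG2, 24 h dosing. Fluorescence of labelled RT-PCR products after capillary electrophoresis gives transcript level; positive fitting direction relative to DMSO.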

Assay [5] in a line: ATG_M_06_TRANS: Attagene TRANS-FACTORIAL HepG2 Assay for M06 Transcription Factor (Internal Marker) (AID 2282983). Particulars: HepG2 Attagene TRANS M06 internal marker reporter. Summed up:
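mRNA levels of a reporter transcript, quantified as FAM fluorescence on capillary electrophoresis, served as readout. HepG2 cells expressing exogenous GAL4-chimera reporter constructs were exposed for 24 h. Gain of signal over DMSO was evaluated.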

For assay [6], the target named is Nuclear receptor subfamily 4 group A member 2 (Homo sapiens) (UniProt P43354). Description: ATG_NURR1_TRANS: Attagene TRANS-FACTORIAL HepG2 Assay for human Nuclear Receptor Related Protein 1 (NURR1) (AID 2282985). The settings on record: HepG2 Attagene TRANS reporter, mRNA readout. Summed up:
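Endpoint: reporter mRNA increase relative to DMSO. HepG2 cells transfected with reporter units, treated 24 h; RNA processed by RT-PCR, labelling, HpaI digestion and capillary electrophoresis.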

Assay [7] addresses Transcriptional activator Myb (Homo sapiens) (UniProt P10242). As to the kind of experiment: ATG_Myb_CIS: Attagene CIS-FACTORIAL HepG2 Assay for human Myeloblastosis (Myb) Proto-Oncogene Transcription Factor (AID 2282986; active = hit-call score of the fitted dose curve at least 0.9, where 1 is the maximum; inactive = score below 0.9). Particulars: HepG2 Attagene CIS-FACTORIAL Myb reporter transcription; actives raise or lower the signal. Summed up:
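Using HepG2 liver cells bearing transiently transfected cis-promoter reporter constructs, the assay measures induction or loss of reporter mRNA after 24 hours of dosing. Detection used fluorescently labeled RT-PCR products separated by capillary electrophoresis.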

Assay [8] deals with Nuclear respiratory factor 1 (Homo sapiens) (UniProt Q16656). Description: ATG_NRF1_CIS: Attagene CIS-FACTORIAL HepG2 Assay for human Nuclear Respiratory Factor 1 (NRF1) Orphan Gene (AID 2282987; active = hit-call score of the fitted dose curve at least 0.9, where 1 is the maximum; inactive = score below 0.9). The settings on record: HepG2 NRF1 cis-element reporter, Attagene multiplex; actives raise or lower the signal. Summed up:
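Reporter mRNA induction or loss in HepG2 cells after 24 h dosing; cis-regulated reporter constructs report endogenous transcription-factor activity. Quantified by RT-PCR/capillary electrophoresis fluorescence, DMSO-referenced.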

The nature of assay [9]: ATG_M_19_TRANS: Attagene TRANS-FACTORIAL HepG2 Assay for M19 Transcription Factor (Internal Marker) (AID 2282974). Particulars: HepG2 Attagene TRANS-FACTORIAL M19 internal marker reporter. Summed up:
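Multiplexed TRANS format: HepG2 liver cells bearing transient GAL4-UAS reporter units, chemical treatment 24 h, reporter transcripts quantified by RT-PCR plus capillary electrophoresis. DMSO defines baseline.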

Assay [10] concerns the target Glucocorticoid receptor (Homo sapiens) (UniProt P04150). Description: ATG_GR_TRANS: Attagene TRANS-FACTORIAL HepG2 Assay for human Glucocorticoid Receptor (GR) (AID 2282978).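 Note: activators score as hits since higher reporter transcript over DMSO is fitted.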 The settings on record: HepG2 Attagene TRANS GR reporter, mRNA transcription. Summed up: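 Transiently transfected HepG2 cells express chimeric NR-GAL4 proteins acting on GAL4-UAS reporter units. Compounds are applied for 24 h. mRNA induction over DMSO is measured by capillary electrophoresis.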

For assay [11], the target named is Bile acid receptor (Homo sapiens) (UniProt Q96RI1). Description: ATG_FXR_TRANS: Attagene TRANS-FACTORIAL HepG2 Assay for Farnesoid X Receptor (FXR) (AID 2282979).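 Note: hits raise reporter mRNA above DMSO so AC50 marks FXR activation.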 The settings on record: HepG2 Attagene TRANS FXR-GAL4 reporter transcription. Summed up: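 HepG2 cells were transiently transfected with GAL4-UAS reporters driven by chimeric NR-Gal4 proteins and dosed for 24 h. Reporter mRNA was quantified by RT-PCR, fluorescent labelling, HpaI digestion and capillary electrophoresis, with gain of signal scored versus DMSO.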
Bile acid receptor (Homo sapiens), sequence (Q96RI1 whole entry, looked up, the tested form may be a part): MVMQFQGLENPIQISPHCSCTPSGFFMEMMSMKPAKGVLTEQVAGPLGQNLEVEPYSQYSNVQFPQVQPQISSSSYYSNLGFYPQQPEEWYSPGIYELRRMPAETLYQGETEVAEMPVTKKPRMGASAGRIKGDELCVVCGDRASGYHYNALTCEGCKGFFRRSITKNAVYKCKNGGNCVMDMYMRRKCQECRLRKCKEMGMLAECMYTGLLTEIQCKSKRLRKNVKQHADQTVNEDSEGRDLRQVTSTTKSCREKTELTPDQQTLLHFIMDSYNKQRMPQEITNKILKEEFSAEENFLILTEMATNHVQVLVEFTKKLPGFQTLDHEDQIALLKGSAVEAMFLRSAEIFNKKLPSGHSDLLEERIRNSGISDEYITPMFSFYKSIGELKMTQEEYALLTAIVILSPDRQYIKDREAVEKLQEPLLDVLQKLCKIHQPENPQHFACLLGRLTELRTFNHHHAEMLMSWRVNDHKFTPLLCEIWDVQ

The target in assay [12] is Hepatocyte nuclear factor 4-alpha (Homo sapiens) (UniProt P41235). As to the kind of experiment: ATG_HNF4a_TRANS: Attagene TRANS-FACTORIAL HepG2 Assay for human Hepatocyte Nuclear Factor 4 alpha (HNF4a) (AID 2282982). The settings on record: HepG2 HNF4a transactivation reporter, mRNA readout. Summed up: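 Endpoint reflects transcriptional activation of a GAL4-UAS reporter by an HNF4a-GAL4 chimera in transfected HepG2 cells, 24 h post-dosing. Fluorescence from RT-PCR products separated by capillary electrophoresis; DMSO baseline.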

Assay [13] in a line: ATG_M_32_TRANS: Attagene TRANS-FACTORIAL HepG2 Assay for M32 Transcription Factor (Internal Marker) (AID 2282984). Particulars: HepG2 Attagene TRANS M32 internal marker reporter. Summed up: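 Internal-marker readout from a multiplexed transcription reporter panel. HepG2 cells were transfected with GAL4-UAS reporter units, treated 24 hours, and reporter transcript levels determined by fluorescence after RT-PCR and capillary separation.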

The target of assay [14] is Estrogen receptor (Homo sapiens) (UniProt P03372). As to the kind of experiment: ATG_ERa_TRANS: Attagene TRANS-FACTORIAL HepG2 Assay for human Estrogen Receptor alpha (ERa) (AID 2282970). Particulars: HepG2 Attagene TRANS ERa GAL4 reporter, mRNA. Summed up: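 Gal4-fusion ERa transactivation, measured as reporter transcript level in transiently transfected HepG2 cells. Exposure 24 h; RT-PCR plus capillary electrophoresis with fluorescence detection.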

For assay [15], the target named is Estrogen-related receptor gamma (Homo sapiens) (UniProt P62508). Description: ATG_ERRg_TRANS: Attagene TRANS-FACTORIAL HepG2 Assay for human Estrogen-Related Receptor gamma (ERRg) (AID 2282977).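 Note: hits increase reporter signal over DMSO so potencies reflect activators.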 Particulars: HepG2 Attagene TRANS reporter, ERRg transactivation. Summed up:
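Exogenous NR-Gal4 chimera activity measured as reporter transcript induction after 24 h in transiently transfected HepG2 cells. RNA reverse-transcribed, PCR-amplified, 6-FAM-labelled and resolved by capillary electrophoresis; increase over DMSO baseline.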

In assay [16] the target is Androgen receptor (Homo sapiens) (UniProt P10275). As to the kind of experiment: ATG_AR_TRANS: Attagene TRANS-FACTORIAL HepG2 Assay for human Androgen Receptor (AR) (AID 2282973). The settings on record: HepG2 Attagene TRANS-FACTORIAL AR reporter transcription. Summed up: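 HepG2 cells transiently transfected with AR-Gal4 chimera and GAL4-UAS reporter units; chemical exposure 24 h. Reporter mRNA quantified by RT-PCR with fluorescent labelling and capillary electrophoresis; gain-of-signal fitted against DMSO.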

Assay [17] concerns the target Oxysterols receptor LXR-alpha (Homo sapiens) (UniProt Q13133). As to the kind of experiment: ATG_LXRa_TRANS: Attagene TRANS-FACTORIAL HepG2 Assay for human Liver X Receptor alpha (LXRa) (AID 2282980). Particulars: HepG2 Attagene TRANS reporter, LXRa transactivation. Summed up: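 HepG2 cells transiently transfected with GAL4-UAS reporter units for chimeric NR-Gal4 proteins, exposed to chemicals for 24 h. Reporter mRNA quantified by RT-PCR and capillary electrophoresis; gain of signal fitted relative to DMSO.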

Assay [18] has as its target Steroid hormone receptor ERR1 (Homo sapiens) (UniProt P11474). As to the kind of experiment: ATG_ERRa_TRANS: Attagene TRANS-FACTORIAL HepG2 Assay for human Estrogen-Related Receptor alpha (ERRa) (AID 2282971). The settings on record: HepG2 Attagene TRANS reporter, ERRa transactivation. Summed up:
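HepG2 cells transiently transfected with GAL4-UAS reporter units and chimeric NR-Gal4 constructs; after 24 hour compound incubation, reporter mRNA quantified by RT-PCR, fluorescent labelling and capillary electrophoresis, gain of signal versus DMSO.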

Molecules are shown by their SMILES. Results filed as inconclusive are left out. Activity calls are given as the source filed them. Rule for the calls, unless noted: active = hit-call score of the fitted dose curve at least 0.9, where 1 is the maximum; inconclusive = response in the unintended direction; inactive = score below 0.9.

Oxysterols receptor LXR-alpha (Homo sapiens), sequence (Q13133 whole entry, looked up, the tested form may be a part): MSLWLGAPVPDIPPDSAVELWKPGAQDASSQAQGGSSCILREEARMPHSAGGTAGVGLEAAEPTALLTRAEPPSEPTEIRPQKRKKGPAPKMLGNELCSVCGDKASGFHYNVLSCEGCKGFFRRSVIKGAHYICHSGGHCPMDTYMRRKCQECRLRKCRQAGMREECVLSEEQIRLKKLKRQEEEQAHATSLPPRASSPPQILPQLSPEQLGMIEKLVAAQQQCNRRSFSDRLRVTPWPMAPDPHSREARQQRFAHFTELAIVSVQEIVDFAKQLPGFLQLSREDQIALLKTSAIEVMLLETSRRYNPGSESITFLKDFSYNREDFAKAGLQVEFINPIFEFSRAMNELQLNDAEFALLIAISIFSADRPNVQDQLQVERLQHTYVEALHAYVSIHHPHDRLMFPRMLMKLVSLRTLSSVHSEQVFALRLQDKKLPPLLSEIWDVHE
Transcriptional activator Myb (Homo sapiens), sequence (P10242 whole entry, looked up): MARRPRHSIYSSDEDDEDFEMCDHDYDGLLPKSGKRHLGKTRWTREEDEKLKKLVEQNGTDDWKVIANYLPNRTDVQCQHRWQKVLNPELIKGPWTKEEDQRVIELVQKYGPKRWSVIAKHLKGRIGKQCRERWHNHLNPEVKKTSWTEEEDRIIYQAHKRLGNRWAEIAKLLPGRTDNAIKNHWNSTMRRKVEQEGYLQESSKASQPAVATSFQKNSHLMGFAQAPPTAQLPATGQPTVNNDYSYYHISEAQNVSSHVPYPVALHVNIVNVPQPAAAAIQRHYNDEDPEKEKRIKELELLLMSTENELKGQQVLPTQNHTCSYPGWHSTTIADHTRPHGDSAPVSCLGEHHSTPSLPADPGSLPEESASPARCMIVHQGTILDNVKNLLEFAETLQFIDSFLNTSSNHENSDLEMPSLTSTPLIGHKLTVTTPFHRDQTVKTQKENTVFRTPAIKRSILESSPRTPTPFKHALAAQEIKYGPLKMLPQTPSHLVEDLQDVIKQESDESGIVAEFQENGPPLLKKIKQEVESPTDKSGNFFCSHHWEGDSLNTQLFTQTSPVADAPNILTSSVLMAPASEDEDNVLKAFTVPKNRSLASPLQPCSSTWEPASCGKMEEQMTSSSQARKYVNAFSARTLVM
Estrogen-related receptor gamma (Homo sapiens), sequence (P62508 whole entry, looked up, the tested form may be a part): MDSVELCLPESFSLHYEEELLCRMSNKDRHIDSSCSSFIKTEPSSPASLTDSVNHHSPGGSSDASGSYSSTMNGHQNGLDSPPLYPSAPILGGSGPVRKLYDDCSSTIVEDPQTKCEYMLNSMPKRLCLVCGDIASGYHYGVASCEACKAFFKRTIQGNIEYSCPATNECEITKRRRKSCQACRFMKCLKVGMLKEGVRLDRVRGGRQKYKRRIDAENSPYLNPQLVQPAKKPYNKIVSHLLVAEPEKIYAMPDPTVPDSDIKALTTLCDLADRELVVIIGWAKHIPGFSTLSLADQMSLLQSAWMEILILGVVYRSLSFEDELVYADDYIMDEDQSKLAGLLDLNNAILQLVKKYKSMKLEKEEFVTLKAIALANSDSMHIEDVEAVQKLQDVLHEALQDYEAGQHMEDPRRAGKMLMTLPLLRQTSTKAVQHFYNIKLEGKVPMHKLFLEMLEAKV
Nuclear receptor subfamily 4 group A member 2 (Homo sapiens), sequence (P43354 whole entry, looked up): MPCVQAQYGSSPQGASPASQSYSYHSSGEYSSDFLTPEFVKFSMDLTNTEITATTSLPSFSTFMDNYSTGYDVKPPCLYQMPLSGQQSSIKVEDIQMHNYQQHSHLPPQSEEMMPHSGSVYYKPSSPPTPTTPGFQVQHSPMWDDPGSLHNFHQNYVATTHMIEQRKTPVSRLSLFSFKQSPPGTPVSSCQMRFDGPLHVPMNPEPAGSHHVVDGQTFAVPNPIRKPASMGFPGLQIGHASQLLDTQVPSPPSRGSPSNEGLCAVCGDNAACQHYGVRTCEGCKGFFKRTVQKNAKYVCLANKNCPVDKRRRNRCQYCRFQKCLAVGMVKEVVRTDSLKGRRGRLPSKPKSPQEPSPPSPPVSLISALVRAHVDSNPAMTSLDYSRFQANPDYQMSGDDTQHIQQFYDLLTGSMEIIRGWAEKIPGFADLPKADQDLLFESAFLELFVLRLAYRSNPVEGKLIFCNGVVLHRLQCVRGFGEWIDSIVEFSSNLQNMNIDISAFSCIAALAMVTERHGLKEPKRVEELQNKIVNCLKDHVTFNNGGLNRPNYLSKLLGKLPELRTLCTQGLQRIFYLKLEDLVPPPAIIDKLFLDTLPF
Glucocorticoid receptor (Homo sapiens), sequence (P04150 whole entry, looked up, the tested form may be a part): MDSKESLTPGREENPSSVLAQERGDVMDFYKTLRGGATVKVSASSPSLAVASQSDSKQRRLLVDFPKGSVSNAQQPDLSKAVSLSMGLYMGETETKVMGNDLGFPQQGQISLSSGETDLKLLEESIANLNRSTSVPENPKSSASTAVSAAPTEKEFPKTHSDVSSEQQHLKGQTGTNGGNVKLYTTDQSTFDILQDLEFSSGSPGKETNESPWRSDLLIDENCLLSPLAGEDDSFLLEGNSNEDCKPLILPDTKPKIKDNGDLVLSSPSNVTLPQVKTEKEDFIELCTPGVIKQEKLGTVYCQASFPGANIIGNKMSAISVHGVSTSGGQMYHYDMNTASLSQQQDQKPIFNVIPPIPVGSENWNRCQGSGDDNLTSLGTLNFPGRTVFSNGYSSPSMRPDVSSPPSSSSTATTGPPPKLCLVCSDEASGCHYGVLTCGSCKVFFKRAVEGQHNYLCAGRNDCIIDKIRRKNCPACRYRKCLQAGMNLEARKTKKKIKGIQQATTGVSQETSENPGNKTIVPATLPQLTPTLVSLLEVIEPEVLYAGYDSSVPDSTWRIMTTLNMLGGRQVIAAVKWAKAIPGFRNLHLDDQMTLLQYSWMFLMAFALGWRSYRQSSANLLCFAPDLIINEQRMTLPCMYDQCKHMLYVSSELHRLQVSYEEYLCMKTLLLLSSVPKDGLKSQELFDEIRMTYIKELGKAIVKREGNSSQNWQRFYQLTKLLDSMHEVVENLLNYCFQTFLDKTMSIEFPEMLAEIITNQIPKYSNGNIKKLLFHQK
Nuclear respiratory factor 1 (Homo sapiens), sequence (Q16656 whole entry, looked up): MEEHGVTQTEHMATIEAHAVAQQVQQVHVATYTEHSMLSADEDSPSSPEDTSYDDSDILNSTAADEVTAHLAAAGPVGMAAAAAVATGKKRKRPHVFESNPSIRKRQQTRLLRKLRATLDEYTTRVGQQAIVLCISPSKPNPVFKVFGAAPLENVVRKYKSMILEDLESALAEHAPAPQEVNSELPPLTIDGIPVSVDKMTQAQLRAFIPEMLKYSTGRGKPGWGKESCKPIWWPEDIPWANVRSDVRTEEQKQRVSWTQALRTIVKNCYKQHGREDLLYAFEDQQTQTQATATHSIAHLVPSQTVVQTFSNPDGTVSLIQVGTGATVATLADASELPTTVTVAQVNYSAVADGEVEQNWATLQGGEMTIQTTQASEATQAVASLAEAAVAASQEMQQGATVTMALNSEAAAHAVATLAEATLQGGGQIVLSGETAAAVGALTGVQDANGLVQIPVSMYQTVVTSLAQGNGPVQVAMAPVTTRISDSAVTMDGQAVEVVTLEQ
Oxysterols receptor LXR-beta (Homo sapiens), sequence (P55055 whole entry, looked up, the tested form may be a part): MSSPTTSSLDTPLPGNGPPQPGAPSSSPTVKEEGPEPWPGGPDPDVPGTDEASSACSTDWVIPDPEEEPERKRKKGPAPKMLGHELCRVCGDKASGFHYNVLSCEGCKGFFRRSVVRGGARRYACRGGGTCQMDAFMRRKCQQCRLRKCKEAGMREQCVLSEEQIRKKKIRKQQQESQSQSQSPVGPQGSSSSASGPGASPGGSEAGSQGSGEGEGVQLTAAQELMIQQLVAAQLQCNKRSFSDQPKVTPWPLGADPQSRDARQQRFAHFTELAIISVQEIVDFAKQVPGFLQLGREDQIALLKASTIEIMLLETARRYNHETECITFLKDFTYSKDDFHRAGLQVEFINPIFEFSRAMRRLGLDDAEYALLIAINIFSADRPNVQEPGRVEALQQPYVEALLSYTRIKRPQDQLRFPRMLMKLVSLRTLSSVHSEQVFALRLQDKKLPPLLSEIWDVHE

For the compound `CCN(CCO)CCO`, the result in assay [1], in assay [2], in assay [3], in assay [4], in assay [5] and in assay [6] was inactive. The outcome in assay [7] and in assay [8] was inactive.
As for `CNC(=O)CSP(=O)(OC)OC`, the result in assay [1], in assay [2], in [9], in assay [10], in assay [11] and in [12] was inactive. For the same compound, the outcome in [5], in [13], in assay [7] and in assay [8] was inactive.
Regarding `Cc1cc(C(F)(C(F)(F)F)C(F)(F)F)ccc1NC(=O)c1cccc(I)c1C(=O)NC(C)(C)CS(C)(=O)=O`, the result in [1], in assay [14], in [2], in assay [9], in assay [15] and in assay [10] was inactive. For the same compound, the result in assay [11], in [7] and in [8] was inactive.
For orientation: AC50 means the concentration at which the activity in the assay is half-maximal. For the compound `CCCCN(CCCC)C(=S)S`, the compound was classed as inactive in assay [1], in assay [14], in [15] and in assay [5]. The AC50 is 70.5 µM (active) in assay [2], 100 µM (active) in [7] and 152 µM (active) in assay [8].
As for `CCOC(=O)c1ccccc1S(=O)(=O)NC(=O)Nc1nc(Cl)cc(OC)n1`, the outcome in assay [1], in assay [2], in assay [16], in [12], in assay [5] and in assay [13] was inactive. Besides, the compound was classed as inactive in assay [6], in assay [7] and in assay [8].
Take `Clc1cccc(Cl)c1`: the compound was called inactive in assay [1], in assay [2], in assay [9], in [3], in assay [15] and in assay [7]. For the same compound, the outcome in [8] was inactive.
With `CC(C=O)Cc1ccc2c(c1)OCO2` (stereo unspecified), the compound was called inactive in [1], in assay [2], in assay [3], in assay [11], in [17] and in assay [5]. Moreover, the call in assay [7] and in [8] was inactive.
`C#C[C@]1(O)CC[C@H]2[C@@H]3CCC4=CC(=O)CC[C@]4(C)[C@H]3CC[C@@]21C`: the outcome in assay [1], in [2], in [17], in assay [4], in assay [5] and in assay [7] was inactive. In addition, in assay [8], the compound was classed as inactive.
With `O=c1[nH]c(=O)n(Cl)c(=O)n1Cl`, the result in [1], in [18], in [2], in assay [9], in [3] and in [15] was inactive. Moreover, the compound was called inactive in assay [17], in assay [5], in assay [13], in [6], in [7] and in [8].
For the compound `CN(C)C(=S)S`, the compound was classed as inactive in assay [1], in assay [2], in assay [9], in [3], in [4] and in assay [5]. In addition, the result in assay [6], in assay [7] and in assay [8] was inactive. The half-maximal activity concentration (AC50) in assay [17] was 24.8 µM (active).
Consider `CCCCCCCCCCCCOS(=O)(=O)O`, for which the call in assay [1], in assay [2], in assay [9], in assay [3], in assay [10] and in assay [13] was inactive. In addition, the result in [6], in assay [7] and in assay [8] was inactive.
